Sampled rows, rich in hits. Any-hit rate of the full collection: about 1.4%.
CASP6 VEID inh: human caspase-6 inhibitors, primary screen, biochemical, VEID-R110 fluorescence, single point, set 2; AID 686996, 2013; actives 0.53% (n = 350,000); purified caspase-6, Z-VEID-R110 cleavage fluorescence; P55212; inhibition, % at 12.5 µM;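 active means mean inhibition across replicates at least about 35%, with every replicate also reaching that limit, limit read from the data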;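 further: 0% = median of neutral control wells and 100% = no fluorescence left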
UHRF1 binding: UHRF1 methylated DNA binding inhibitors, primary screen, counter-screen for MBD2 inhibitor project, biochemical, TR-FRET, human UHRF1, single concentration; E3 ubiquitin-protein ligase UHRF1 (Homo sapiens), Q96T88; UHRF1 binding to methylated oligo; inhibition, % at 4.4 µM; actives 0.75% (n = 370,000); AID 687016, 2013; in the data active means inhibition above about 21%;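 further: UHRF1 SRA domain binding a hemimethylated CpG hairpin DNA probe; 0% = median of test compound wells and 100% = reference inhibitor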
MBD2 DNA inh: inhibitors of MBD2 binding to methylated DNA, primary screen, biochemical, TR-FRET, DNA-binding domain, human. Methyl-CpG-binding domain protein 2 (Homo sapiens), Q9UBB5. MBD2 binding to methylated oligonucleotide. inhibition, % at 4.4 µM. actives 0.31% (n = 370,000); in the data active means inhibition above about 13%
Target sequence (Q9UBB5 whole entry, looked up, the tested form may be a part): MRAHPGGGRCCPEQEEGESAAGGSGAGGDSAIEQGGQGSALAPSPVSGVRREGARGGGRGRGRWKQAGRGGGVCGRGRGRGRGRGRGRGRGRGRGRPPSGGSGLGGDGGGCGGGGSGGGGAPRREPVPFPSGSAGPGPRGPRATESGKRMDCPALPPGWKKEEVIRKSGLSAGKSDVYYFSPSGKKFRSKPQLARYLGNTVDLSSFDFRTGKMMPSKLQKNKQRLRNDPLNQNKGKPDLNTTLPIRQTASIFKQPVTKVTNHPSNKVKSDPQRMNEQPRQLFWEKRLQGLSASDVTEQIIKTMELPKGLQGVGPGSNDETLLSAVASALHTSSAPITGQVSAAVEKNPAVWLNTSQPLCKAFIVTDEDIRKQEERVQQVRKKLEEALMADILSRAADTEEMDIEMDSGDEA
LEDGF integ inh: blockers of LEDGF/p75-dependent integrase strand transfer – biochemical, TR-FRET, high throughput, primary screen | actives 0.64% (n = 370,000) | inhibition, % at 3.7 µM | TR-FRET IN-LEDGF/p75 DNA integration, Eu/Cy5;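 active means inhibition above the screen-wide mean plus 3 SD, cut at about 13% in these data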;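 further: signal is the Cy5 over europium emission ratio at 671 and 618 nm; 0% = plate median of compound wells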
IN multimer act: HIV-1 IN multimer formation enhancers, counter-screen for LEDGF/p75 integration inhibitor project, biochemical, TR-FRET; actives 17% (n = 2,000); shares compounds with LEDGF integ inh; activation, % at 7.7 µM; TR-FRET HIV-1 integrase multimerization; in the data active means activation above about 8.9%
TR-FRET interf: TR-FRET optical interference artefacts, confirmation, artefact control for LEDGF/p75-dependent integration inhibitor project, biochemical, HIV-1 IN multimerization. shares compounds with LEDGF integ inh. TR-FRET optical interference counterscreen. inhibition, % at 7.7 µM. 2,000 tested, under 10 active. AID 1053135, 2014;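 active means inhibition above the mean over all tested compounds plus 3 SD, which no compound reached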;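 further: 0% = integrase with antibodies and DMSO and 100% = antibodies without integrase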
LEDGF integ conf: inhibitors of HIV-1 IN-LEDGF/p75 DNA integration, confirmation, biochemical, TR-FRET | inhibition, % at 3.7 µM | TR-FRET LEDGF/p75-dependent HIV-1 integration | shares compounds with LEDGF integ inh | actives 36% (n = 2,000); in the data active means inhibition above about 14%
Active calls of the source: *; / = no result shown.

SMILES | CASP6 VEID inh | UHRF1 binding | MBD2 DNA inh | LEDGF integ inh | IN multimer act | TR-FRET interf | LEDGF integ conf
CCCCn1nnnc1C(CCc1ccccc1)N1CCC(n2c(=O)[nH]c3ccccc32)CC1 (centres undefined) | 3.8 | 1.4 | 7.8 | 20.4* | -0.1 | 0.3 | -2.5
CN1CCC(O)(c2ccccc2)C2CCCC21 (centres undefined) | -5.6 | 7.6 | -0.3 | 37.1* | -2.8 | 14.3 | 2.2
Cc1ccccc1-c1ccc([C@@H]2[C@H](CO)N3CCCCN(C(=O)Cc4ccccn4)C[C@@H]23)cc1 | 0.3 | / | / | / | / | / | /
COc1ccc(CCN)cc1O | -5.4 | -1.1 | -3.1 | 4.0 | / | / | /
CCN(CC)c1ccc(N=Cc2c(O)[nH]c(=O)[nH]c2=O)cc1 | 2.1 | 11.0 | -4.6 | 26.3* | 12.3* | -44.0 | 3.1
CCN(CC)c1ccc(N=Cc2c(O)n(-c3ccccc3C)c(=O)[nH]c2=O)cc1 | / | 3.8 | -5.9 | 28.2* | 0.6 | -2.9 | 5.0
O=c1[nH]c(=O)n(Cc2ccco2)c(O)c1/C=N/N1CCCCC1 | 16.3 | 5.9 | -3.9 | 22.6* | -1.9 | 6.8 | 9.3
COc1ccc(N2C(=O)NC(=O)/C(=C\c3ccc([N+](=O)[O-])s3)C2=O)cc1 | 52.3* | 5.3 | 0.8 | 17.7* | 0.7 | -2.5 | 33.1*
CN1CCC(O)(c2ccccc2)C(C(=O)c2ccccc2)C1 (centres undefined) | / | 8.8 | 3.8 | -2.6 | / | / | /
COC(=O)[C@H]1[C@H](CO)[C@H]2Cn3c(ccc(-c4ccccc4F)c3=O)[C@@H]1N2CC1CCCC1 | -0.6 | / | / | / | / | / | /
CN1C(=O)NC(=O)[C@]2(Cc3ccccc3N3CCN(c4ccccc4)CC32)C1=O (some centres undefined) | / | -0.3 | -0.2 | 39.8* | 0.2 | -0.9 | 3.8
O=[N+]([O-])c1cccc(O)c1 | -1.6 | -1.2 | 1.3 | -3.7 | / | / | /
O=[N+]([O-])c1cc(S(=O)(=O)c2ccc(O)c([N+](=O)[O-])c2)ccc1O | / | 42.3* | 2.7 | 16.8* | 28.1* | -141.4 | 27.2*
CCOc1ccccc1-n1c(O)c(C=Nc2ccc(N(CC)CC)cc2)c(=O)[nH]c1=O | / | -1.4 | -6.4 | 13.9* | 2.2 | -10.8 | -6.2
CCCN1[C@@H]2c3ccc(-c4cccc(OC)c4)c(=O)n3C[C@H]1[C@H](CO)[C@H]2C(=O)OC | 0.5 | / | / | / | / | / | /
COc1ccc(OC(=O)N(C)C[C@H]2OCc3ccccc3-c3c(n(C)c4ccccc34)C(=O)N([C@@H](C)CO)C[C@H]2C)cc1 | 4.8 | / | / | / | / | / | /
CCC(=O)N1[C@@H]2Cn3c(ccc(-c4cccc(F)c4)c3=O)[C@H]1[C@@H](C(=O)OC)[C@@H]2CO | 0.3 | / | / | / | / | / | /
Cc1ccc(S(=O)(=O)NCCC(=O)Nc2ccc(Cl)cc2C(=O)c2ccccc2)cc1 | / | -0.2 | -2.2 | 27.6* | 1.2 | -5.8 | -2.1
NCCc1cc(O)c(O)cc1O | / | 57.9* | 25.4* | 55.9* | 64.2* | -323.6 | 75.0*
CCCN1[C@@H]2Cn3c(ccc(-c4cccc(C(=O)N(C)C)c4)c3=O)[C@H]1[C@@H](C(=O)OC)[C@@H]2CO | -0.5 | / | / | / | / | / | /

Screening results (PubChem)
